This is a sample that favours compounds with a hit; in the whole collection about 4.2% have one here.
Mtb bLac sens: beta-lactam sensitization of Mtb H37Rv. M. tuberculosis H37Rv growth with meropenem, percent inhibition. inhibition, % at 25 µM. 0.27% of 330,000 active; call rule not given here;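 note: growth measured after seven days incubation then overnight dye step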
RecA splice inh: inhibitors of M. tuberculosis RecA intein splicing; cell-free RecA intein splicing, fluorescence; inhibition, % (no concentration beside the values); 0.75% of 290,000 active; in the data active = inhibition above about 30%
GDH-TPI counter: counter-screen for M. tuberculosis FBA inhibitors: GDH-TPI coupled enzymes | GDH-TPI coupled enzyme counterscreen, NADH absorbance | inhibition, % at 4.8 µM | 1.2% of 360,000 active | AID 588335
CCHFV vOTU inh: blocks the CCHF virus ovarian tumor domain protease; CCHFV vOTU protease, Pep-AMC fluorescence; inhibition, % at 11.5 µM; 0.55% of 370,000 active; AID 651958
Mtb FBA inh: Mtb fructose-bisphosphate aldolase inhibition. P9WQA3. purified M. tuberculosis FBA, fluorescence read-out. inhibition, % at 1 µM. 2.3% of 360,000 active. AID 588726; in the data active = inhibition above about 27%
Target sequence (P9WQA3 whole entry, looked up): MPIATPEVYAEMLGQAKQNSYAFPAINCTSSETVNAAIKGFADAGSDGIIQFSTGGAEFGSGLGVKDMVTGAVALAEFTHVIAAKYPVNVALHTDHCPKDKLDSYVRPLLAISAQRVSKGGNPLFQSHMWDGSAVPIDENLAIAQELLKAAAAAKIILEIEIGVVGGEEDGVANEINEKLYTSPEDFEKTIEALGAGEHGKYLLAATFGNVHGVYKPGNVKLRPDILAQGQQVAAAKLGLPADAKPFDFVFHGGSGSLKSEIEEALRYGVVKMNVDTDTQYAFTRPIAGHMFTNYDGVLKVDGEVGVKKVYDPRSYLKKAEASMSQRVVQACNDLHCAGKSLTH
Numbers stand for hits. Cut-off read from the data, not from the text of the source, unless noted: active = inhibition above about 30%; inactive = the rest.

`COCCn1c(N)c(C(=O)OCc2ccccc2)c2nc3ccccc3nc21` gave Mtb bLac sens inactive, RecA splice inh inactive, GDH-TPI counter inactive, CCHFV vOTU inh inactive and Mtb FBA inh active.
Screening O=C(N/N=C/c1cc(Br)c(O)c(Br)c1)C1CC1 returned Mtb bLac sens inactive, RecA splice inh inactive, GDH-TPI counter 30.8, CCHFV vOTU inh inactive and Mtb FBA inh inactive.
`CCOC(=O)C1CCN(c2ncnc3c2[nH]c2cccc(OC)c23)CC1` gave Mtb bLac sens inactive, RecA splice inh inactive, GDH-TPI counter inactive, CCHFV vOTU inh inactive and Mtb FBA inh 124.7.
Screening O=[N+]([O-])c1c(NCCCO)cc(Sc2ccc(Cl)cc2)c2nonc12 returned Mtb bLac sens inactive, RecA splice inh inactive, GDH-TPI counter inactive, CCHFV vOTU inh inactive and Mtb FBA inh inactive.
COC(=O)c1cn(-c2ccccc2)nc1-c1ccc(OC)c(OC)c1 was read as Mtb bLac sens inactive, RecA splice inh inactive, GDH-TPI counter inactive, CCHFV vOTU inh inactive and Mtb FBA inh inactive.
CCOc1ccc(-n2nc3ccc(NC(=O)CC)cc3n2)cc1 was read as Mtb bLac sens inactive, RecA splice inh inactive, GDH-TPI counter inactive, CCHFV vOTU inh inactive and Mtb FBA inh active.
`CC(C)c1cc(C(C)C)n2nc(N)nc2n1` gave Mtb bLac sens inactive, RecA splice inh inactive, GDH-TPI counter inactive, CCHFV vOTU inh inactive and Mtb FBA inh inactive.
N#Cc1cccc(NC(=O)OCCCN2CCC3(CCCCC3)C2=O)c1 was read as CCHFV vOTU inh inactive.
For CC1(C)CC2CC(C)(CN2C(=O)COC(=O)c2cc(Cl)cc(Cl)c2N)C1 (stereo not given) the results were Mtb bLac sens inactive, RecA splice inh inactive, GDH-TPI counter inactive, CCHFV vOTU inh inactive and Mtb FBA inh inactive.
O=C(N/C(=C/c1cccc([N+](=O)[O-])c1)C(=O)N1CCCCCC1)c1ccco1 was read as Mtb bLac sens inactive, RecA splice inh inactive, GDH-TPI counter inactive, CCHFV vOTU inh inactive and Mtb FBA inh inactive.
Cc1ccc2nc(-c3ccc(NC(=O)CSc4nnc(Cc5cccs5)n4C)cc3)sc2c1 was read as CCHFV vOTU inh inactive.
CCCCc1cc(=O)oc2c3c(cc(OCC(=O)NCCCO)c12)OC(C)(C)CC3 was read as Mtb bLac sens inactive, RecA splice inh inactive, GDH-TPI counter inactive, CCHFV vOTU inh inactive and Mtb FBA inh active.
Cn1c(=O)c2cc(NC(=O)Nc3cccnc3)ccc2n1Cc1ccc(Cl)cc1 was read as GDH-TPI counter inactive, CCHFV vOTU inh inactive and Mtb FBA inh 135.0.
Screening CCCCS/C(=C(/C#N)C(N)=O)c1cc2c([nH]1)CCCC2 returned Mtb bLac sens inactive, RecA splice inh 35.7, GDH-TPI counter inactive, CCHFV vOTU inh inactive and Mtb FBA inh inactive.
For O=C(CSc1ccccc1)NC1CCCCN(Cc2ccc(Cl)cc2)C1=O (stereo not given) the results were CCHFV vOTU inh inactive.
For O=c1c(-c2nnc(SCc3ccc(Cl)cc3)o2)cccn1Cc1ccccc1 the results were Mtb bLac sens inactive, RecA splice inh inactive, GDH-TPI counter inactive, CCHFV vOTU inh inactive and Mtb FBA inh 176.1.
C=CCC[C@@H](Cc1ccc(F)cc1)C(=O)OC[C@@H](Cc1c[nH]c2ccccc12)NC(=O)[C@H](CC=C)CC(=O)N(CCO)Cc1ccccc1 was read as Mtb bLac sens inactive, GDH-TPI counter inactive, CCHFV vOTU inh inactive and Mtb FBA inh inactive.
Screening Cc1c(Cl)cccc1NC(=O)CSc1sc2c(O)cc(=O)[nH]c2c1C#N returned Mtb bLac sens inactive, RecA splice inh inactive, GDH-TPI counter inactive, CCHFV vOTU inh inactive and Mtb FBA inh inactive.
`N#Cc1cccc(CNCC(=O)N2CCC3(CC2)OCCO3)c1` gave CCHFV vOTU inh inactive.
COc1ccccc1NS(=O)(=O)c1cccc(C(=O)N/N=C/c2ccc(N3CCOCC3)cc2)c1 was read as Mtb bLac sens inactive, RecA splice inh inactive, GDH-TPI counter 34.4, CCHFV vOTU inh inactive and Mtb FBA inh inactive.
For CC(C)c1ccccc1NS(=O)(=O)c1cccs1 the results were Mtb bLac sens inactive, RecA splice inh inactive, GDH-TPI counter inactive, CCHFV vOTU inh inactive and Mtb FBA inh inactive.
For O=C(/C=C\c1cccs1)c1c(O)ccc2ccc(=O)oc12 the results were Mtb bLac sens inactive, RecA splice inh inactive, GDH-TPI counter 35.7, CCHFV vOTU inh inactive and Mtb FBA inh inactive.
`O=S1(=O)c2c(cccc2N2CCC[C@@H]2CO)OCCCN1C1CC1` gave CCHFV vOTU inh inactive.
Screening C(=N\n1cnnc1)/c1cn(Cc2ccccc2)c2ccccc12 returned Mtb bLac sens inactive, RecA splice inh inactive, GDH-TPI counter 31, CCHFV vOTU inh inactive and Mtb FBA inh inactive.
`CCOCCCNC(=S)NCCNc1nc2ccc(C)cc2cc1C#N` gave Mtb bLac sens inactive, RecA splice inh inactive, GDH-TPI counter inactive, CCHFV vOTU inh inactive and Mtb FBA inh inactive.
Cc1cc(N(CCCl)CCCl)ccc1C=NNC(=O)c1cccnc1 was read as GDH-TPI counter 50.9, CCHFV vOTU inh inactive and Mtb FBA inh inactive.
Screening COc1ccc(S(=O)(=O)NCC(=O)Nc2ccc3c(c2)OCCO3)cc1OC returned Mtb bLac sens inactive, RecA splice inh inactive, GDH-TPI counter inactive, CCHFV vOTU inh inactive and Mtb FBA inh inactive.
CC(C)(C)c1ccc(S(=O)(=O)N2CCCC2C(=O)N2CCc3ccccc3C2)cc1 (stereo not given) was read as CCHFV vOTU inh inactive.
Screening CC(C)NS(=O)(=O)c1ccc(Oc2ncc(C(F)(F)F)cc2Cl)cc1 returned Mtb bLac sens inactive, RecA splice inh inactive, GDH-TPI counter inactive, CCHFV vOTU inh inactive and Mtb FBA inh inactive.
`CCOC(=O)[C@]12CCCC=C1N(CCCOC)C(=O)[C@@H]2CC(=O)N1CCSCC1` gave CCHFV vOTU inh inactive.
Screening C=CCNC(=S)N(C)[C@H]1C[C@H]2c3[nH]c4cccc(-c5cccc(F)c5)c4c3CCN2C(=O)[C@H]1[C@H](C)O returned CCHFV vOTU inh inactive.
Screening CNC(=S)N/N=C/c1ccc(-c2cccc(C(=O)O)c2)o1 returned Mtb bLac sens inactive, RecA splice inh inactive, GDH-TPI counter 84.8, CCHFV vOTU inh inactive and Mtb FBA inh inactive.
`Cc1ccc(NC(=O)CN2CCCC2)cc1Br` gave Mtb bLac sens inactive, RecA splice inh inactive, GDH-TPI counter inactive, CCHFV vOTU inh inactive and Mtb FBA inh inactive.
`C/C(=N\NC(=O)c1cc(-c2cccnc2)nc2ccccc12)c1ccc(O)cc1O` gave Mtb bLac sens inactive, RecA splice inh inactive, GDH-TPI counter 34.9, CCHFV vOTU inh inactive and Mtb FBA inh inactive.
For O=C(O)Cn1c2ccccc2c2nc3ccccc3nc21 the results were GDH-TPI counter 31.6 and Mtb FBA inh inactive.
Screening Nc1[nH]c(C(=O)c2ccccc2)c(-c2ccc3ccccc3c2)c1C(=O)NC1CC1 returned CCHFV vOTU inh inactive.
`O=C(CNC(=O)c1ccc2c(c1)OCCO2)N/N=C/c1ccc(O)cc1O` gave Mtb bLac sens inactive, RecA splice inh inactive, GDH-TPI counter inactive, CCHFV vOTU inh inactive and Mtb FBA inh inactive.
